Here are results for 8 molecules from PubChem BioAssay (NCI).

A short description of the experiment: NCI Yeast Anticancer Drug Screen. Data for the mgt1 strain (AID 153). The note with it: S. cerevisiae mgt1 mutant growth inhibition, active compounds read high. The method, then: Growth inhibition of yeast strains with defined genetic alterations is measured as a screen for potential anti-cancer activity. Selected strains with alterations in DNA damage repair or cell cycle control were exposed to compounds and growth inhibition was measured relative to vehicle treated controls. The strain used in this assay is mgt1

Each structure is given as a SMILES string. Compounds without any hit were thinned out: in the full panel of roughly 79,000, 15% have a hit. A number with no mark means an inactive call. The source made the active and inactive calls. No stated cut-off is given here; in the data, active means growth inhibition above about 70%; inactive means the rest.

`CCOC(=O)/C(=C\c1cccc(C)c1)C(C)=O`: the growth inhibition reads like this: (at 1.2 µM) -2%; (at 3.7 µM) 3%; (at 11.0 µM) 58%; (at 33.0 µM) 91% (active); (at 100.0 µM) 99% (active).

For `CC12CCC(CC(=O)/C1=C(/Br)I)C2(C)C` (stereo not given), the growth inhibition (at 1.2 µM) is -1%; the growth inhibition (at 3.7 µM) is -2%; the growth inhibition (at 11.0 µM) is 6%; the growth inhibition (at 33.0 µM) was -13%; the growth inhibition (at 100.0 µM) is 0%.

For the molecule `CC(=O)CCC1=C(C)C(=O)C(=O)C(C)=C1O`, the growth inhibition runs as follows: (at 1.2 µM) -17%; (at 3.7 µM) 0%; (at 11.0 µM) 4%; (at 33.0 µM) 8%; (at 100.0 µM) 80% (active).

As for `N#[N+]c1c([O-])c2ccccc2c2ccccc12`, the growth inhibition (at 1.2 µM) is 4%; the growth inhibition (at 3.7 µM) was 15%; the growth inhibition (at 11.0 µM) is 23%; the growth inhibition (at 33.0 µM) is 39%; the growth inhibition (at 100.0 µM) was 97% (active).

With `Cc1cccc2c1C1c3c(C)cccc3C(CC(=O)O)CC1CC2` (stereo not given), the growth inhibition is, setting by setting: (at 1.2 µM) 0%; (at 3.7 µM) 47%; (at 11.0 µM) 98% (active); (at 33.0 µM) 97% (active); (at 100.0 µM) 92% (active).

Consider `NC(CS)C(=O)NCCNc1ccc(NCCNC(=O)C(N)CS)c2c1C(=O)c1c(O)ccc(O)c1C2=O` (stereo not given), for which the growth inhibition was 7% (at 1.2 µM); 18% (at 3.7 µM); 23% (at 11.0 µM); 86% (active) (at 33.0 µM); 62% (at 100.0 µM).

For `Nc1cccc(-c2cc[cH-]c2)c1.[Fe+2].c1cc[cH-]c1`, the growth inhibition runs as follows: (at 1.2 µM) -4%; (at 3.7 µM) -3%; (at 11.0 µM) -2%; (at 33.0 µM) 4%; (at 100.0 µM) 93% (active).

Regarding `COc1ccc2nc3cccc([N+](=O)[O-])c3c(NCCNCCN(C)C)c2c1`, the growth inhibition is, setting by setting: (at 1.2 µM) 0%; (at 3.7 µM) -3%; (at 11.0 µM) 20%; (at 33.0 µM) -3%; (at 100.0 µM) 5%.
